# Screening results (PubChem BioAssay)
# In the library only some 0.93% were active in any assay of this set; here they are far more common.
# LAP4 TOR yeast: modulators of LAP4-GFP expression in yeast, primary screen, S. cerevisiae, multiplex flow cytometry, MLPCN library; 3 h; median GFP as percent of DMSO wells; 320,000 tested, 0.34% active; AID 2023, 2009; GFP response vs DMSO, % at 10 µM;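 active means GFP response vs DMSO above a set limit, about the screen mean plus 3 SD, cut at about 150% in these data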
# CIT2 TOR yeast: modulators of CIT2-GFP expression in yeast, primary screen, S. cerevisiae, GFP fusion, multiplex flow cytometry, MLPCN library | S. cerevisiae CIT2-GFP strain, 3 h; 100 means same as DMSO wells | GFP response vs DMSO, % at 10 µM | 320,000 tested, 0.065% active | AID 2029, 2009;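 active means GFP response relative to DMSO above a set limit, near the screen mean plus 3 SD, cut at about 150% in these data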;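 further: ratio of well median GFP fluorescence to mean of DMSO wells on the plate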
# AGP1-GFP MLPCN: modulators of AGP1-GFP expression in yeast TOR pathway, primary screen, cell-based, multiplex flow cytometry, S. cerevisiae, MLPCN library; 3 h; GFP as percent of DMSO wells; GFP response vs DMSO, % at 10 µM; 320,000 tested, 0.02% active;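 active means GFP response relative to DMSO above a set limit, near screen average plus 3 SD, cut at about 150% in these data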;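 further: median GFP channel fluorescence of the gated AGP1 strain per well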
# RPL19A TOR yeast: RPL19A-GFP expression modulators in yeast, primary screen, cell-based, S. cerevisiae, multiplex flow cytometry, MLPCN. S. cerevisiae RPL19A-GFP strain, 3 h; active compounds read low. percent response vs DMSO, % at 10 µM. 330,000 tested, 0.3% active. AID 2025, 2009;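 active means percent response vs DMSO below 50%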;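 further: median channel GFP fluorescence of the barcoded RPL19A-GFP strain; lower means less RPL19A-GFP as with rapamycin TOR inhibition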
# MEP2-GFP yeast: modulators of MEP2-GFP levels in yeast, primary screen, S. cerevisiae, multiplex flow cytometry, MLPCN library | S. cerevisiae MEP2-GFP strain, 3 h; 100% = DMSO control level | GFP response vs DMSO, % at 10 µM | 330,000 tested, 0.51% active | AID 2016, 2009;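 active means GFP response versus DMSO above a set limit, roughly screen mean plus 3 SD, cut at about 180% in these data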;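 further: median GFP fluorescence of the barcode-gated MEP2-GFP cells per well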
# LAP4-GFP pick2: LAP4-GFP expression modulators in yeast, confirmation, cell-based, second cherry pick, flow cytometry; GFP response vs DMSO, % at 10 µM; shares compounds with LAP4 TOR yeast; AID 2621, 2010; S. cerevisiae LAP4-GFP strain, 3 h; 590 tested, 20% active;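 active means GFP signal as percent of the solvent control above about 150%, meaning raised reporter expression, limit read from the data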
# MEP2 cherry2: modulators of MEP2-GFP levels in yeast, confirmation, S. cerevisiae, flow cytometry GFP, second cherry picks. S. cerevisiae MEP2-GFP strain, 3 h. AID 2622, 2010. shares compounds with LAP4 TOR yeast. 590 tested, 10% active. GFP response vs DMSO, % at 10 µM;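 active means GFP signal above 150% of the solvent control wells, that is a rise of more than half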;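 further: median channel GFP fluorescence of all gated yeast cells per well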
# RPL19A-GFP pick2: RPL19A-GFP modulators in TOR pathway yeast, confirmation, cell-based, S. cerevisiae, flow cytometry, second cherry pick | 590 tested, 3% active | S. cerevisiae RPL19A-GFP strain, 3 h; active compounds read low; 100% means same as DMSO wells | AID 2623, 2010 | shares compounds with LAP4 TOR yeast | GFP response vs DMSO, % at 10 µM;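 active means under 65% GFP response relative to DMSO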;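 further: median GFP channel fluorescence per well over the all cells gate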
# CIT2-GFP pick2: modulators of CIT2-GFP expression in yeast, confirmation, flow cytometry, second cherry pick, single plex; shares compounds with LAP4 TOR yeast; S. cerevisiae CIT2-GFP strain, 3 h; DMSO control wells read 100%; GFP response vs DMSO, % at 10 µM; 590 tested, 8% active; AID 2624, 2010;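 active means GFP response vs DMSO above about 150%, limit read from the data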;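 further: median green fluorescence per well over all gated yeast cells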
# AGP1 GFP CP2: AGP1-GFP expression modulators, hit retest, confirmation, cell-based, flow cytometry, S. cerevisiae, cherry pick set 2 | shares compounds with LAP4 TOR yeast | S. cerevisiae AGP1-GFP strain, 3 h | percent response vs DMSO, % at 10 µM | 590 tested, under 10 active | AID 2643, 2010;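 active means over 150 percent of DMSO response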;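 further: median GFP channel fluorescence over all cells without mother daughter split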
# Yeast autofluor: compound autofluorescence in yeast s288c, dose response, artefact control for yeast TOR pathway GFP screen, s288c strain; 610 tested, under 10 active; shares compounds with LAP4 TOR yeast; fluorescence change (kMESF span) at 33 µM; S. cerevisiae s288c, 520 nm autofluorescence, flow cytometry, 3 h; active compounds read high; zero means same as solvent-only cells;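 active means fluorescence span over the dose series, or activity score, above about 33, limit read from the data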
# s288c autofl DR: autofluorescence of compounds in yeast s288c, dose response, artefact control for yeast TOR pathway GFP screen, primary hits, KU SAR, s288c parental | S. cerevisiae s288c parental, compound autofluorescence, flow cytometry, 3 h | fluorescence change (span) at 33 µM | shares compounds with LAP4 TOR yeast | 110 tested, under 10 active;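 active means fluorescence change span, or the activity score built from it, above 25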
# TORC1 bypass: wild-type yeast growth inhibition sparing TORC1 bypass cells, mechanism study for yeast TOR pathway GFP screen, BY4741 wild type, TORC1 bypass strain | shares compounds with LAP4 TOR yeast | growth rating (0-3) at 30 µM | 120 tested, under 10 active | S. cerevisiae BY4741 spot growth rating, 48-72 h; active compounds read low;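 active means growth rating at most 1 for wild type yeast while the TORC1 bypass strain still grows fully, rated 3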
# Hits are given with their value; - = inactive; . = not tested or not shown.
SMILES,LAP4 TOR yeast,CIT2 TOR yeast,AGP1-GFP MLPCN,RPL19A TOR yeast,MEP2-GFP yeast,LAP4-GFP pick2,MEP2 cherry2,RPL19A-GFP pick2,CIT2-GFP pick2,AGP1 GFP CP2,Yeast autofluor,others
NS(=O)(=O)c1ccc(-c2ccc(C=C3C(=O)NC(=O)NC3=O)o2)cc1,-,-,-,-,-,.,.,.,.,.,.,
C#CC[N+]1(C)[C@@H]2CC(OC(=O)C(CO)c3ccccc3)C[C@H]1C(O)C2 (stereo not given in full),-,-,-,-,-,.,.,.,.,.,.,
C/C=C/CC#N,-,-,-,-,-,.,.,.,.,.,.,
COC(=O)C1=C(c2ccc3ccccc3c2)C[C@@H]2CC[C@H]1N2C(=O)NC(C)C,-,-,-,-,-,.,.,.,.,.,.,
CN(C)C(=S)SSC(=S)N(C)C,200.7,-,-,-,-,-,-,-,-,-,.,
C=C1C(O)[C@@H]2O[C@]3(CC[C@H](/C=C/C(C)[C@@H]4CC(C)=CC5(O[C@H](C[C@@](C)(O)C(=O)O)CCC5O)O4)O3)CC[C@H]2O[C@@H]1C(O)CC(C)[C@H]1OC2(CCCCO2)CCC1C (stereo not given in full),266.5,-,-,-,-,268.3,-,-,-,-,-,
Nc1ccc2ccc3cccc[n+]3c2c1,-,191.5,-,-,224.3,.,.,.,.,.,-,
CCC(Oc1cc(Cl)ccc1Cl)C(=O)N1CCC2(CC1)OCCO2 (stereo not given),-,167.4,-,-,-,-,-,-,-,-,.,
O=c1oc2ccccc2c(O)c1[C@H]1c2ccc(O)cc2Oc2c1c(=O)oc1ccccc21,242.7,-,-,-,-,.,.,.,.,.,-,
Cc1ccc(C(O)P(=O)(Oc2ccccc2)Oc2ccccc2)cc1 (stereo not given),-,-,-,-,-,.,.,.,.,.,.,
C=C1C(=O)O[C@@H]2C[C@@H](C)[C@H]3C=CC(=O)[C@]3(O)C[C@@H]12,-,-,-,-,206.9,-,-,-,-,-,.,
CCOc1ccc(N2C(=O)/C(=C\c3cccs3)C(=O)NC2=S)cc1,-,-,-,-,-,168.3,-,-,-,-,-,
COC(=O)C1=C(c2cccc(OC)c2OC)C[C@@H]2CC[C@H]1N2C(=O)NCCCOC(C)C,-,-,-,-,-,.,.,.,.,.,.,
O=C1NC(=O)C(=Cc2ccc(SC3CCCCC3)o2)C(=O)N1,-,-,-,-,-,-,-,-,-,-,.,
CCN1CCN(c2ccc(N)cc2C)CC1,-,-,-,-,-,-,-,-,-,-,.,
O=C(CCCOc1ccc(Cl)cc1Cl)N1CCC2(CC1)OCCO2,-,-,-,-,-,.,.,.,.,.,.,
NC1=C([N+](=O)[O-])C(c2ccc3c(c2)OCO3)c2c(c3ccccc3oc2=O)O1 (stereo not given),-,-,-,-,-,.,.,.,.,.,.,
C[n+]1c(-c2ccccc2)c2cc(N)ccc2c2ccc(N)cc21,-,-,-,-,-,.,.,.,.,.,.,
C[C@H]1C[C@@H](C)C(=O)[C@@H]([C@H](O)CC2CC(=O)NC(=O)C2)C1,-,-,-,-,-,-,158.9,-,-,-,-,s288c autofl DR=-;TORC1 bypass=-
CCN1CCN(c2ccc(N)cc2)CC1,-,-,-,-,-,.,.,.,.,.,.,
CC1(C)OC(c2ccccc2)=C/C(=C/C=C2C(=O)NC(=S)NC2=O)O1,179.2,.,-,-,-,.,.,.,.,.,-,
COC(=O)C1=C(c2ccc(OC)c(OC)c2)C[C@@H]2CC[C@H]1N2C(=O)N1CCCC1,-,-,-,-,-,.,.,.,.,.,.,
CCOc1ccc(N2C(=O)/C(=C/c3ccco3)C(=O)NC2=S)cc1,-,-,-,-,-,.,.,.,.,.,.,
Fc1ccc(C(OCCN2CCN(CCCc3ccccc3)CC2)c2ccc(F)cc2)cc1,207.6,-,-,-,-,-,-,-,-,-,.,
